# TDP1 cell noCPT = qHTS for Inhibitors of human tyrosyl-DNA phosphodiesterase 1 (TDP1): qHTS in cells in absence of CPT; DT40 Tdp1-/- hTDP1 cells, no CPT, ATP luminescence, 48 h; Potency, µM (titrated, usually from 46.2 µM), hits mostly inhibitors; actives 15% (n = 420,000); also: nearly all actives have a fitted effect of over 55% in size
#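 Growth kinetics read by CellTiter-Glo luminescence after ≥48 hr at 37 °C. Cells: DT40 Tdp1-/- stably carrying human TDP1, 400 per well, compound exposure in the absence of CPT (DMSO vehicle).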
# HT1080 IDH1KD tx = HT-1080 IDH1 knockdown cell toxicity (counter line); HT-1080 IDH1 knockdown viability, ATP luminescence, 48 h; Potency, µM (highest dose often 46.1 µM), usual class: cytotoxic; actives 2% (n = 360,000); AID 686971
#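 Using the IDH1-knockdown HT-1080 line run in the same batch and compound series as the NT line, viability after 48 h at 37 °C was determined by CellTiter-Glo luminescence and expressed as % activity.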
# DT40 TDP1 CPT = growth inhibition of DT40 Tdp1-/-;hTDP1 cells with camptothecin (screen for TDP1 inhibitors). chicken DT40 Tdp1-/-;hTDP1 cells + 20 nM CPT, ATP luminescence, 48 h. Potency, µM (series often up to 46.2 µM), actives largely listed as inhibitors. AID 686979. actives 12% (n = 420,000); also: nearly all actives have a fitted effect of over 55% in size
#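 Chicken DT40 Tdp1-/- cells complemented with human TDP1, 400 cells/well, exposed to compounds plus 20 nM camptothecin for at least 48 h at 37 C; viability read as ATP content by CellTiter-Glo luminescence.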
# KB-3-1 cytotox = kills parental KB-3-1 adenocarcinoma cells. KB-3-1 viability, CellTiter-Glo ATP luminescence, 72 h. Potency, µM (titrated, usually from 46.1 µM), hits mostly cytotoxic. actives 1.4% (n = 400,000); also: nearly all actives have a fitted effect of over 60% in size
#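 Here the drug-naive KB-3-1 line serves as comparator for MDR sub-line selectivity; cells received compound titrations, 72 h at 37 °C, then CellTiter-Glo readout.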
# KB-V1 cytotox = KB-V1 MDR subline cytotoxicity; KB-V1 MDR cells viability, CellTiter-Glo, 72 h; Potency, µM (titrated, usually from 46.1 µM), usual class: cytotoxic; actives 3.4% (n = 400,000); also: nearly all actives have a fitted effect of over 60% in size
#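 Luminescent ATP read-out (CellTiter-Glo, 10 min) measures survival of drug-selected KB-V1 MDR cells after 72 h, 37 degrees C compound exposure. Medium: phenol-red-free DMEM, 10% FBS. Values from fitted concentration-response curves.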
# HT1080NT lethal = kills 2HG-producing HT-1080-NT fibrosarcoma cells; AID 686970; HT-1080-NT fibrosarcoma viability, CellTiter-Glo ATP luminescence, 48 h; Potency, µM (doses to about 46.1 µM), most hits filed as cytotoxic; actives 1.6% (n = 360,000);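 also: NT is the 2HG producing partner of a matched IDH1 knockdown line; nearly all actives have a fitted effect of over 55% in size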
#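 HT-1080-NT; 750 cells/well; 5% FBS RPMI; 48 h compound, 37 degrees C; CellTiter-Glo luminescence; curve fitting and curve-class assignment.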
# A number is an active result; . = inactive; ? = inconclusive; / = no result shown. Hits are enriched below; roughly 19% of the tested compounds scored in any of these assays. Calls follow the shape of the dose curve; as a rule, active = well fitted curve in the direction sought with a large enough effect; inconclusive = small, poorly fitted or top-dose-only effect, or another doubt; inactive = no such curve, though single readings can be large; an effect the other way counts as inactive or inconclusive.
SMILES,TDP1 cell noCPT,HT1080 IDH1KD tx,DT40 TDP1 CPT,KB-3-1 cytotox,KB-V1 cytotox,HT1080NT lethal
CN(C(=S)Nc1ccc(Oc2ccccc2)cc1)C1CCCCC1,26µM,?,?,.,.,.
CNC(=S)N/N=C(\C)c1ccc(C)c(C)c1,3.26µM,.,2.59µM,?,?,.
Cc1[nH]n(-c2ccccc2)c(=O)c1N=Nc1ccccc1C(=O)O,?,.,?,.,.,.
COc1cc(C)c(S(=O)(=O)NCCCn2ccnc2)cc1C,18µM,.,15µM,.,.,.
COc1ccc(Nc2nc3cc(-c4ccsc4)sc3c(=O)n2C)cc1OC,?,.,13µM,.,.,.
O=C(Nc1cccc(C(=O)NC2CC2)c1)c1ccc(Cl)c(S(=O)(=O)N2CCOCC2)c1,?,.,.,.,?,.
N#CC1=C(SCC(=O)NC2CCCCC2)NC(=O)CC1c1ccco1 (stereo not drawn),.,.,?,15µM,.,.
CC(C)c1nnc(NC(=O)c2cccs2)s1,.,.,.,.,.,.
Cc1ccc(C)c(NC(=O)C(OC(=O)c2ccc(CO)cc2)c2ccccc2)c1 (stereo not drawn),.,.,.,.,.,.
COc1ccc(CNC(=O)CN2C(=O)C(c3ccccc3)Oc3cccnc32)cc1 (stereo not drawn),?,.,.,.,.,.
CCOC(=O)Cn1c(=O)oc2cc(S(=O)(=O)Nc3cccc(C)c3)ccc21,.,.,.,.,.,.
COc1ccc2nc(NC(=O)c3ccc(S(=O)(=O)N4CCC(C)CC4)cc3)sc2c1,?,/,.,.,.,/
CCOc1ccc(/C=C2/Sc3ccc(C(=O)NCC4CCCO4)cc3N(C)C2=O)cc1OC (stereo not drawn),?,.,?,.,.,.
O=S(=O)(c1ccccc1)c1cnc(-c2ccccc2)nc1N1CCCCC1,?,.,?,.,.,.
Cc1ccc(S(=O)Cc2nc(-c3ccc(C(=O)NC(C)c4ccccc4)cc3)oc2C)cc1 (stereo not drawn),15µM,/,?,.,.,/
N#Cc1ccc(-c2csc(NNC(=O)c3ccccc3)n2)cc1,?,10µM,?,.,.,.
Cc1ccccc1OCC(=O)N/N=C/c1cn(C)c2ccccc12,.,.,.,.,.,.
COCCCN1C(=O)c2[nH]nc(-c3cc(C)cc(C)c3O)c2C1c1ccc(O)c(OC)c1 (stereo not drawn),?,.,20.6µM,?,20.6µM,.
Cc1ccc(N2CC(NC(=O)c3ccc(Br)o3)CC2=O)cc1C (stereo not drawn),?,/,.,/,/,/
COC(=O)C1=C(C(=O)OC)[C@@H]2N(C)c3ccccc3[C@@]23C[C@@H](CO)N(C(=O)C2CCC2)C3=N1,.,.,.,.,.,.
CCN1CCc2c(sc(NC(=O)Cc3ccccc3)c2C(N)=O)C1,.,.,.,.,.,.
Cc1ccc(NC(=O)COC(=O)C2(c3ccc(Cl)cc3)CCCC2)cc1,23µM,?,23µM,?,.,?
O=C(Cn1ncc2c([nH]c3ccccc32)c1=O)N1CCN(c2ccc(F)cc2)CC1,.,?,.,.,.,.
CC#CCOC(=O)c1c(C)nc2sc3c(c2c1N)CCC(O)C3 (stereo not drawn),9.2µM,?,?,?,11.6µM,23.1µM
COc1cccc(N2CCN(c3ncc4c(n3)CCN(Cc3ccc(Br)cc3)C4)CC2)c1,9.2µM,/,13µM,?,.,/
O=C(Nc1cccc(-c2cccc(Cl)c2)c1)C1CCN(CC2CCOC2)CC1 (stereo not drawn),?,?,?,?,.,18µM
CC1=NN(C(=O)c2csc(C)c2)C(O)(C(F)(F)F)C1 (stereo not drawn),0.13µM,.,0.13µM,.,.,.
CC(C)n1ncc2c(C(=O)NCCc3ccc(F)cc3)cc(C3CC3)nc21,23µM,.,?,.,?,.
O=C(c1ccccc1)c1c[nH]c(C(=O)NNc2cccc(Cl)n2)c1,.,.,.,.,.,.

# Bioassay records (PubChem)
